# From PubChem BioAssay AID651899 (Broad Institute, 2012)
# Measured potencies and affinities stand elsewhere. Activity calls are given as the source filed them. No rule for the calls is given here.
# Assay: cytotoxicity in HEK293 cells, dose response, cytotoxicity control, cell-based, plate reader, cherry-pick (AID 651899);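 also: cells exposed to compound for 48 hours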
# Settings: series mostly up to 26 µM; activity change, negative = cytotoxicity: at the top concentration
row,SMILES,"activity change, negative = cytotoxicity"
1,COC(=O)c1sc(N)c(C(=O)OC)c1CSc1nnc(-c2ccccc2Cl)n1C,17.1% (inactive)
2,O=C(Nc1ccc2snnc2c1)N1CCN(c2ccccc2)CC1,18.5% (inactive)
3,O=C(c1ccncc1)N1CC[C@@H]2[C@H](CO)Nc3ccc(Br)cc3[C@@H]21,-1.15% (inactive)
4,CC(=O)c1ccc(C(=O)N2CCCC(C(=O)c3ccc(Cl)cc3)C2)s1 (stereo unspecified),-0.878% (inactive)
5,CCN(CC)c1ccc2cc(C(=O)c3cccs3)c(=O)oc2c1,6.31% (inactive)
6,Cc1ccccc1S(=O)(=O)NCC[C@H]1CC[C@@H](NC(=O)Nc2cccc(F)c2)[C@H](CO)O1,-4.64% (inactive)
7,C=C(C)n1c(=O)n(Cc2ccccc2C)c2ccccc21,-13.3% (inactive)
8,O=c1[nH]c(N2CCN(Cc3ccc4c(c3)OCO4)CC2)nc2c1CCCC2,17.7% (inactive)
9,COc1ccc(C(C)NC(=O)Nc2ccc(C(C)=O)cc2)cc1OC (stereo unspecified),-10.9% (inactive)
10,COc1cc(C(=O)Nc2cccnc2)cc(OC)c1OC,-20.2% (inactive)
11,Cc1cc2c(c(=O)n1Cc1cccnc1)C(c1cccs1)C(C#N)=C(N)O2 (stereo unspecified),-4.37% (inactive)
12,Cc1cc(C(=O)CSc2nncs2)c(C)n1-c1ccc2c(c1)OCO2,-23.3% (inactive)
13,Cc1cc(C)n(-c2ccc(C(=O)Nc3ccc4c(c3)OCO4)cc2)n1,-5.5% (inactive)
14,COc1cccc(NC(=O)N2C[C@H](O)COC[C@@H]3O[C@@H](CC(=O)N(C)C)CC[C@H]32)c1,18.8% (inactive)
15,C=CCn1c(COc2ccccc2F)nnc1SCCN1C(=O)c2ccccc2C1=O,12.7% (inactive)
16,CCOC(=O)c1c(N)sc(C(N)=O)c1C,28.2% (inactive)
17,CCOC(=O)c1c(C)[n+](-c2ccc(C)cc2)c(CC)c2cc(OC)c(OC)cc12,-27.8% (inactive)
18,C/C=C/c1ccc2c(c1)O[C@@H](CN(C)C(=O)c1ccc3c(c1)OCO3)[C@@H](C)CN([C@@H](C)CO)S2(=O)=O,30.5% (inactive)

row,SMILES,"activity change, negative = cytotoxicity"
1,CC(Oc1ccc2c(-c3ccccc3)cc(=O)oc2c1)C(=O)NCc1ccccn1 (stereo unspecified),-28.5% (inactive)
2,CC(=O)c1ccc(C(=O)N2CCCC(Nc3ccc(C(C)C)cc3)C2)s1 (stereo unspecified),8.11% (inactive)
3,CN1CCN(c2ncnc3c2[nH]c2ccc(F)cc23)CC1,13.6% (inactive)
4,Cc1cccc(-c2nnc(SCC#N)n2-c2ccccc2)c1,-15.9% (inactive)
5,CCNC(=O)[C@H]1[C@H](CO)[C@H]2Cn3c(ccc(-c4ccccc4)c3=O)[C@H]2N1C(=O)Cc1cccnc1,18.2% (inactive)
6,CN(C)C(=O)C[C@@H]1C[C@@H]2c3cc(NC(=O)c4cccnc4)ccc3O[C@@H]2[C@@H](CO)O1,-8.22% (inactive)
7,O=C(c1cccc(F)c1)N1CC[C@@H]2[C@H]1c1cc(-c3cccc(F)c3)ccc1N[C@@H]2CO,15.6% [at 23.5 µM] (inactive)
8,O=C(Nc1ccc2nccnc2c1)c1cnccn1,-15.9% (inactive)
9,Cc1ccc(-n2ncc3c2CC(C)(C)CC3NC(=O)CCc2cccnc2)cc1 (stereo unspecified),-6.14% (inactive)
10,COCCNC(=O)C[C@@H]1CC[C@@H]2[C@H](COc3ccc(NC(=O)Nc4cccc(F)c4)cc3C(=O)N2C)O1,7.53% (inactive)
11,O=C(CSc1nnc(-c2ccncc2)n1-c1ccc(Cl)cc1)NCc1cccs1,-11.3% (inactive)
12,O=C(Nc1nccs1)[C@H]1[C@H](CO)[C@H]2Cn3c(ccc(-c4cccnc4)c3=O)[C@H]2N1CC1CCCC1,-6.31% (inactive)
13,COc1ccc(C(=O)Nc2cccnc2)cc1OC,-16.8% (inactive)
14,Nn1c(SC/C=C/c2ccccc2)nnc1-c1cccnc1,-7.17% (inactive)
15,CCOC(=O)C1(CCc2ccccc2)CCN(C(=O)CN2CCOC2=O)CC1,9.01% (inactive)
16,O=C(Nc1cccnc1)c1ccc(N2CCOCC2)c([N+](=O)[O-])c1,25.2% (inactive)
17,O=C(CSc1nc2cc(C(=O)O)ccc2c(=O)n1-c1ccc(F)cc1)Nc1ccc(F)c(F)c1F,26.8% (inactive)
18,Cc1nc2nc(SCC(=O)N3CCOCC3)nn2c(C)c1Cc1ccccc1,2.92% (inactive)
